Where a name gives a salt, the structure may show the parent alone. The whole screen tested about 1,200 compounds, of which about 50 (4%) showed activity. Cut-off read from the data, not from the text of the source: all actives reach 1.3 or more but so do some inactives. Shown is part of a subset that was picked to be rich in actives.
Tested on: Lgr5 (MarsCy1-Lgr5-EGFP, U2OS)
Assay: cell-surface Lgr5 expression (SCi1 fluorescence, background-subtracted) relative to WT DMSO (fold of DMSO control); higher = more Lgr5 at the plasma membrane, active = hit call of the paper
Conditions: U2OS MarsCy1-Lgr5-EGFP stable; treatment time: overnight; 16 µM; library: Johns Hopkins Clinical Compound Library

Compound | cell-surface Lgr5 expression
COc1cc(C2c3cc4c(cc3C(O)C(CO)C2C(=O)O)OCO4)cc(OC)c1OC.COc1cc(C2c3cc4c(cc3C(O)C(CO)C2C(=O)O)OCO4)cc(OC)c1OC.COc1cc(C2c3cc4c(cc3C(O)C3COC(=O)C23)OCO4)cc(OC)c1OC.COc1cc(C2c3cc4c(cc3C(O)C3COC(=O)C23)OCO4)cc(OC)c1OC (stereo unspecified) [Podophyllum resin] | 1.55 (active)
CC(N)C(O)c1ccccc1 (stereo unspecified) [Norephedrine Hydrochloride (Phenylpropanolamine)] | 1.19 (inactive)
C=C[C@H]1CN2CC[C@H]1C[C@@H]2[C@@H](O)c1ccnc2ccccc12 [Cinchonine sulfate] | 1.25 (inactive)
CCN(CC)C(=O)N[C@H]1C=C2c3cccc4[nH]cc(c34)C[C@H]2N(C)C1 [Lisuride] | 1.1 (inactive)
[S]=[Sb][S][Sb]=[S] [Antimony (III) sulfide] | 1.26 (inactive)
NC(=O)CN1CC(O)CC1=O (stereo unspecified) [Oxiracetam] | 1.36 (active)
COc1ccc(O)c(C(C)(C)C)c1.COc1ccc(O)cc1C(C)(C)C [Butylated hydroxyanisole] | 1.15 (inactive)
C=CCN1C[C@H](C(=O)N(CCCN(C)C)C(=O)NCC)C[C@@H]2c3cccc4[nH]cc(c34)C[C@H]21 [Cabergoline] | 0.958 (inactive)
ClC1=C(Cl)C2(Cl)C(CBr)CC1(Cl)C2(Cl)Cl (stereo unspecified) [Bromocyclen] | 1.24 (inactive)
C[C@]12Cc3c[nH]nc3C[C@@H]1CC[C@@H]1[C@@H]2CC[C@@]2(C)[C@H]1CC[C@]2(C)O [Stanozolol] | 1.03 (inactive)
C[C@]12CC[C@H](O)CC1=CC[C@@H]1[C@@H]2CC[C@]2(C)C(=O)CC[C@@H]12 [Prasterone (DHEA, dehydroepiandrosterone)] | 1.33 (active)
C[C@]12CCC(=O)C(O)=C1CC[C@@H]1[C@@H]2CC[C@]2(C)C(=O)CC[C@@H]12 [Formestane (4-Androsten-4-ol-3,17-dione)] | 1.18 (inactive)
C=C1C[C@@H]2[C@H](CC[C@]3(C)C(=O)CC[C@@H]23)[C@@]2(C)C=CC(=O)C=C12 [Exemestane] | 1.48 (inactive)
C[C@]12CC[C@H](O)CC1=CC[C@@H]1[C@@H]2CC[C@]2(C)C(=O)CC[C@@H]12 [Prasterone (dehydroisoandrosterone)] | 1.09 (inactive)
C=CCN=C=S [Allyl isothiocyanate] | 0.99 (inactive)
N[C@@H](Cc1ccc(N(CCCl)CCCl)cc1)C(=O)O [Melphalan] | 1.14 (inactive)
CN(C)C(=O)Oc1cc(OC(=O)N(C)C)cc(C(O)CNC(C)(C)C)c1 (stereo unspecified) [Bambuterol] | 1.21 (inactive)
CC(C)(C)NCC(O)c1ccccc1Cl (stereo unspecified) [Tulobuterol] | 1.42 (active)
C1CN1c1nc(N2CC2)nc(N2CC2)n1 [Triethylenemelamine] | 1.39 (inactive)
[O-][n+]1ccccc1[S-].[O-][n+]1ccccc1[S-].[Zn+2] [Pyrithione zinc (1-Hydroxypyridine-2-Thione Zinc Salt)] | 0.923 (inactive)
CN1C[C@H](C(=O)N[C@]2(C)O[C@@]3(O)[C@@H]4CCCN4C(=O)[C@H](Cc4ccccc4)N3C2=O)C[C@@H]2c3cccc4[nH]cc(c34)C[C@H]21 [Dihydroergotamine methanesulfonate] | 0.612 (inactive)
